The record followed here is PubChem BioAssay (Tox21).

Results filed as inconclusive are left out. Activity calls are given as the source filed them. The call rests on the fitted dose curve; in most records, active means well fitted cell-killing curve with a large enough effect in the repeat runs; inconclusive means weak or mixed curves; inactive means flat fitted curve, though single readings scatter.
On the % scale 0 is the no-effect control and ±100 the full control effect.

A short description of this assay: qHTS assay to identify small molecule antagonists of the TGF-beta/Smad signaling pathway - cell viability counter screen (AID 1346824). Further: nearly all actives have a fitted effect of over 50% in size. Conditions: SBE-bla HEK293T viability, CellTiter-Glo luminescence; series mostly up to 76.8 µM; viability change, negative = cytotoxic: at the top concentration. From the text:
U.S. Tox21 Program National Center for Advancing Translational Sciences [NCATS] NIH Chemical Genomics Center [NCGC] U.S. Environmental Protection Agency [EPA] National Institutes of Environmental Health Sciences [NIEHS] National Toxicology Program [NTP] U.S. Food and Drug Administration [FDA] Tox21 Assay Overview: Transforming growth factor beta (TGF-beta) superfamily consists of a large number of structurally related dimeric proteins that act as hormones or local mediators in regulating a wide range of biological functions. This superfamily includes TGF-betas themselves, the bone morphogenetic proteins (BMPs) and the activins. These ligands induce oligomerization of serine/threonine receptor kinases and phosphorylate the cytoplasmic signaling molecules of Smad protein family. CellSensor SBE-bla HEK 293T cell line (Life Technologies, Carlsbad, CA), responsive to TGF-beta was used to screen Tox21 10K compound library for identification of agonists/antagonists of the Smad signaling pathway. This cell line contains a beta-lactamase reporter gene under control of the Smad binding element (SBE) stably integrated into HEK 293T cells. Also cytotoxicity of the compounds was tested in parallel by measuring the cell viability using CellTiter-Glo assay system in the same wells.
Tox21 Assay Protocol Summary: SBE-bla HEK 293T cells were dispensed at 4,000/well in 5 uL of assay medium into black wall/clear-bottom 1536-well plates using a Multidrop Combi (ThermoFisher Scientific, Waltham, MA) dispenser. After the assay plates were incubated at 37 C and 5% CO2 for an overnight, 23 nL of compounds dissolved in DMSO, positive controls or DMSO only was transferred to the assay plate by a Pintool station (Kalypsys, San Diego, CA). Compound transfer was followed by the addition of 1 uL of 0.25 ng/mL TGF-beta1 or assay buffer using two separate tips of Flying Reagent Dispenser (FRD, Aurora Discovery, San Diego, CA). The assay plates were incubated at 37 C and 5% CO2 for 5 hr. One uL of LiveBLAzer B/G FRET substrate (Life Technologies) was added using a Flying Reagent Dispenser (FRD, Aurora Discovery, San Diego, CA) and the plates were incubated at room temperature for 2 hr. Fluorescence intensity (405 nm excitation, 460 nm and 530 nm emissions) was measured using an Envision plate reader (PerkinElmer, Shelton, CT). For cytotoxicity read, 4 uL of CellTiter-Glo reagent (Promega Corporation, Madison, WI) was added to each well of the assay plates using FRD. After 30 min incubation at room temperature, the luminescence intensity was measured using ViewLux plate reader (PerkinElmer).
Regarding `CCC1(c2ccccc2)C(=O)N=C(O)NC1=O` (stereo not given), the “viability change, negative = cytotoxic” value was -0.414% (inactive).

Consider `O=C(CCCN1CCC(n2c(=O)[nH]c3ccccc32)CC1)c1ccc(F)cc1`, for which the “viability change, negative = cytotoxic” value was -10.4% [at 35.3 µM] (inactive).

In the case of `CN1C(=S)CN=C(c2ccccc2)c2cc(Cl)ccc21`, the “viability change, negative = cytotoxic” value was -4.44% [at 35.3 µM] (inactive).

In the case of `CCN(CC)C(=O)[C@@H]1C=C2c3cccc4[nH]cc(c34)C[C@H]2N(C)C1`, the “viability change, negative = cytotoxic” value is 0.879% [at 200 µM] (inactive).

For `C[N+](C)=CCl`, the “viability change, negative = cytotoxic” value is -4.44% (inactive).

`CC(C1CC1)C(O)(Cn1cncn1)c1ccc(Cl)cc1` (stereo not given): the “viability change, negative = cytotoxic” value was -12.1% (inactive).

In the case of `N#CC(Cl)(Cl)Cl`, the “viability change, negative = cytotoxic” value was 19.4% (inactive).

In the case of `O=[N+]([O-])c1cccc2cccnc12`, the “viability change, negative = cytotoxic” value was -12.6% (inactive).

Take `COc1ncc(F)c2nc(S(=O)(=O)Nc3c(F)cccc3F)nn12`: the “viability change, negative = cytotoxic” value is -2.43% [at 35.3 µM] (inactive).

With `CC1CCC(=O)O1` (stereo not given), the “viability change, negative = cytotoxic” value is 5.62% (inactive).

Take `CC1(C)C(=O)NC(=O)NC1=O`: the “viability change, negative = cytotoxic” value is 2.01% (inactive).

In the case of `COC(=O)c1ccccc1S(=O)(=O)NC(=O)N(C)c1nc(C)nc(OC)n1`, the “viability change, negative = cytotoxic” value was 7.39% (inactive).

As for `CCS(=O)(=O)C(C)(C)S(=O)(=O)CC`, the “viability change, negative = cytotoxic” value was -0.238% [at 35.3 µM] (inactive).

Take `Cc1ncc(CNC(=O)N(CCCl)N=O)c(N)n1`: the “viability change, negative = cytotoxic” value is 5.53% [at 35.3 µM] (inactive).

In the case of `OC(c1ccc(F)cc1)(c1cncnc1)c1ccccc1Cl` (stereo not given), the “viability change, negative = cytotoxic” value was 0.542% (inactive).

Turning to `CCOP(=S)(OCC)Oc1ncn(-c2ccccc2)n1`, the “viability change, negative = cytotoxic” value was 0.916% (inactive).

For `CC(C)[N+](=O)[O-]`, the “viability change, negative = cytotoxic” value is -4.63% (inactive).

Turning to `CCCCN(CCCCO)N=O`, the “viability change, negative = cytotoxic” value is 2.02% (inactive).

In the case of `CN(N=O)C(N)=O`, the “viability change, negative = cytotoxic” value is -0.316% (inactive).

For `CN(C)CCc1ccc(O)cc1`, the “viability change, negative = cytotoxic” value was 3.41% [at 35.3 µM] (inactive).

With `C[C@H]1CCC[C@H](O)CCCCCc2cc(O)cc(O)c2C(=O)O1`, the “viability change, negative = cytotoxic” value was 9.88% (inactive).

On to `O=C1OC(=O)C2C1C1(Cl)C(Cl)=C(Cl)C2(Cl)C1(Cl)Cl` (stereo not given), for which the “viability change, negative = cytotoxic” value was 0.412% (inactive).

For `CCN(Cc1ccc(Cl)nc1)/C(=C/[N+](=O)[O-])NC`, the “viability change, negative = cytotoxic” value was -4.31% [at 35.3 µM] (inactive).

Turning to `ClCCOCOCCCl`, the “viability change, negative = cytotoxic” value was 5.45% (inactive).

For the molecule `O=C(Cc1ccccc1)OCc1ccccc1`, the “viability change, negative = cytotoxic” value is -9.16% (inactive).

Consider `O=c1oc2ccccc2c(O)c1C1CCCc2ccccc21` (stereo not given), for which the “viability change, negative = cytotoxic” value is 12.3% (inactive).

With `O=[N+]([O-])c1cccc2c([N+](=O)[O-])cccc12`, the “viability change, negative = cytotoxic” value is -0.0454% (inactive).

Regarding `CC(C(O)c1ccccc1)N(C)C/C=C/c1ccccc1` (stereo not given), the “viability change, negative = cytotoxic” value is -10.7% [at 35.3 µM] (inactive).

For the molecule `Cc1cnc[nH]1`, the “viability change, negative = cytotoxic” value is 1.6% (inactive).

Consider `Oc1c(Cl)cccc1Cl`, for which the “viability change, negative = cytotoxic” value is -3.17% (inactive).

Regarding `Nc1c(Br)cc([N+](=O)[O-])cc1[N+](=O)[O-]`, the “viability change, negative = cytotoxic” value was 0.867% (inactive).

In the case of `COc1cc(OC)nc(NC(=O)NS(=O)(=O)c2ncccc2C(=O)N(C)C)n1`, the “viability change, negative = cytotoxic” value is 2.8% (inactive).

As for `CC(COc1ccc(Oc2ccccc2)cc1)Oc1ccccn1` (stereo not given), the “viability change, negative = cytotoxic” value is -6.93% (inactive).

Take `O=[N+]([O-])c1ccc2c3c(cccc13)CC2`: the “viability change, negative = cytotoxic” value is -22.1% (inactive).

Take `CN1CCC(N(Cc2ccccc2)c2ccccc2)CC1`: the “viability change, negative = cytotoxic” value was -0.494% [at 35.3 µM] (inactive).

Regarding `O=[N+]([O-])c1cc(Cl)c(Cl)c(Cl)c1`, the “viability change, negative = cytotoxic” value is -11.7% (inactive).

For `Fc1ccc(C2(Cn3cncn3)OC2c2ccccc2Cl)cc1` (stereo not given), the “viability change, negative = cytotoxic” value was -9.22% (inactive).

As to `CC(CCc1ccccc1)NC(C)C(O)c1ccc(O)cc1` (stereo not given), the “viability change, negative = cytotoxic” value was 4.39% [at 35.3 µM] (inactive).

Consider `C=CC1CC=CCC1` (stereo not given), for which the “viability change, negative = cytotoxic” value was 0.501% (inactive).

With `OC(c1ccccc1)(c1ccccc1)C1CCNCC1`, the “viability change, negative = cytotoxic” value was 7.53% [at 35.3 µM] (inactive).
